Binding signal data for ten sequences are collected here from article PMC8384837, “Expanding the binding specificity for RNA recognition by a PUF domain”.

Common to all, as to experiment: yeast three-hybrid, YBZ-1, SC-Leu-His + 0.5 mM 3-AT, 4 days
Common to all, as to conditions: tags: N-Gal4 AD-HA kept; label: inside an RPR1-promoter hybrid RNA with tandem MS2 sites; ssRNA

The target in one assay is PUM1 PUF domain R7-RSR (Homo sapiens, UniProt Q14671 828-1176, S1079R;N1080S;E1083R). Put shortly:
(§1)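 Matching RNA elements and Pumilio-1 PUF domain libraries, randomized at the three base-contacting residues of every repeat, were co-expressed from a centromeric plasmid in strain YBZ-1 (LexA–MS2 coat fusion, HIS3 reporter). The repeat regions were PCR-amplified and Illumina-sequenced from cells grown four days on SC-Leu (input) or SC-Leu-His + 0.5 mM 3-AT (selection). The interaction score is the log change in variant frequency from input to selection. It is computed in log2, with a pseudocount of 1 for absent variants.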

Another assay addresses PUM1 PUF domain R5-LYG (Homo sapiens, UniProt Q14671 828-1176, C1007L;R1008Y;Q1011G). The method, boiled down: as §1
In the next assay the target is PUM1 PUF domain R8-KFA (Homo sapiens, UniProt Q14671 828-1176, N1122K;Y1123F;Q1126A). Put shortly: as §1
The target of another assay is T1, PUM1 PUF domain R6-CWR (Homo sapiens, UniProt Q14671 828-1176, N1043C;Y1044W;Q1047R).
T1 sequence: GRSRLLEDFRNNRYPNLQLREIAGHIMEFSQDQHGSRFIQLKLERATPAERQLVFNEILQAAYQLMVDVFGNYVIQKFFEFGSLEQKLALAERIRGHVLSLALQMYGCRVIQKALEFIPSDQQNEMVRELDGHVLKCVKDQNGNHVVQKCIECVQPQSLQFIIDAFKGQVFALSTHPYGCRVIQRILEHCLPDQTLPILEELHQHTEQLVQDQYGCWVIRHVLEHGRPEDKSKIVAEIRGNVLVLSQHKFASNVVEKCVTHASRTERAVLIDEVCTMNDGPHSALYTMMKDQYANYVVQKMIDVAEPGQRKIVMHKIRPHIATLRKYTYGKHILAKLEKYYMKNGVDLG
The method, boiled down:
as §1

The next assay addresses PUM1 PUF domain R3-IFV (Homo sapiens, UniProt Q14671 828-1176, C935I;R936F;Q939V). The method, boiled down: as §1
The next assay addresses PUM1 PUF domain R3-DHV (Homo sapiens, UniProt Q14671 828-1176, C935D;R936H;Q939V). Put shortly:
as §1

A further assay has as its target PUM1 PUF domain R5-WHC (Homo sapiens, UniProt Q14671 828-1176, C1007W;R1008H;Q1011C). The method, boiled down:
as §1

The next assay deals with PUM1 PUF domain R5-FHT (Homo sapiens, UniProt Q14671 828-1176, C1007F;R1008H;Q1011T). Put shortly:
as §1

For the next assay, the target named is PUM1 PUF domain R1-KVS (Homo sapiens, UniProt Q14671 828-1176, S863K;R864V;Q867S). The method, boiled down: as §1
In another assay the target is PUM1 PUF domain R3-LFT (Homo sapiens, UniProt Q14671 828-1176, C935L;R936F;Q939T). The method, boiled down: as §1

With “GGCUAGAACUAGUGGAUCCCCCGGCGCCCGGCGGCUCGAGCCCGGGUAAGUCUAAAUAGUCUGCAUGCCGCCGGGCGCCAUGCCUGCAGGUCGACUCUAGAAAACAUG”, the binding signal with PUM1 PUF domain R7-RSR is 3.42 log2 enrichment (interaction score). As to “GGCUAGAACUAGUGGAUCCCCCGGCGCCCGGCGGCUCGAGCCCGGGUAAGUGUUAAUAGUCUGCAUGCCGCCGGGCGCCAUGCCUGCAGGUCGACUCUAGAAAACAUG”, the binding signal with PUM1 PUF domain R5-LYG was 2.42 log2 enrichment (interaction score).

As for “GGCUAGAACUAGUGGAUCCCCCGGCGCCCGGCGGCUCGAGCCCGGGUAAGUGUAAAUAGUCUGCAUGCCGCCGGGCGCCAUGCCUGCAGGUCGACUCUAGAAAACAUG”, the binding signal in the assay with PUM1 PUF domain R8-KFA was 4.75 log2 enrichment (interaction score); with PUM1 PUF domain R5-LYG it was 3.46 log2 enrichment (interaction score); with PUM1 PUF domain R6-CWR it was 5.42 log2 enrichment (interaction score); with PUM1 PUF domain R3-IFV, 4.8 log2 enrichment (interaction score); in the assay with PUM1 PUF domain R3-DHV it was 4.2 log2 enrichment (interaction score). In the case of “GGCUAGAACUAGUGGAUCCCCCGGCGCCCGGCGGCUCGAGCCCGGGUAAGUGUCAAUAGUCUGCAUGCCGCCGGGCGCCAUGCCUGCAGGUCGACUCUAGAAAACAUG”, the binding signal is 3.6 log2 enrichment (interaction score) with PUM1 PUF domain R5-WHC and 2.81 log2 enrichment (interaction score) with PUM1 PUF domain R5-FHT. Regarding “GGCUAGAACUAGUGGAUCCCCCGGCGCCCGGCGGCUCGAGCCCGGGUAAGCGUAAAUAGUCUGCAUGCCGCCGGGCGCCAUGCCUGCAGGUCGACUCUAGAAAACAUG”, the binding signal with PUM1 PUF domain R8-KFA is 6.97 log2 enrichment (interaction score). Take “GGCUAGAACUAGUGGAUCCCCCGGCGCCCGGCGGCUCGAGCCCGGGUAAGUGUAAAUUGUCUGCAUGCCGCCGGGCGCCAUGCCUGCAGGUCGACUCUAGAAAACAUG”: the binding signal in the assay with PUM1 PUF domain R1-KVS was 4.64 log2 enrichment (interaction score). Consider “GGCUAGAACUAGUGGAUCCCCCGGCGCCCGGCGGCUCGAGCCCGGGUAAGUUUAAAUAGUCUGCAUGCCGCCGGGCGCCAUGCCUGCAGGUCGACUCUAGAAAACAUG”, for which the binding signal with PUM1 PUF domain R7-RSR was 4.84 log2 enrichment (interaction score). As to “GGCUAGAACUAGUGGAUCCCCCGGCGCCCGGCGGCUCGAGCCCGGGUAAGUGUAAUUAGUCUGCAUGCCGCCGGGCGCCAUGCCUGCAGGUCGACUCUAGAAAACAUG”, the values for the binding signal with PUM1 PUF domain R3-LFT and with PUM1 PUF domain R3-IFV were 5.16 log2 enrichment (interaction score) and 4.5 log2 enrichment (interaction score), respectively. Take “GGCUAGAACUAGUGGAUCCCCCGGCGCCCGGCGGCUCGAGCCCGGGUAAGUGUAAGUAGUCUGCAUGCCGCCGGGCGCCAUGCCUGCAGGUCGACUCUAGAAAACAUG”: the binding signal in the assay with PUM1 PUF domain R3-LFT is 6.89 log2 enrichment (interaction score); in the assay with PUM1 PUF domain R3-IFV it was 3.32 log2 enrichment (interaction score); with PUM1 PUF domain R3-DHV, 1.77 log2 enrichment (interaction score). Regarding “GGCUAGAACUAGUGGAUCCCCCGGCGCCCGGCGGCUCGAGCCCGGGUAAGUGUAAAUCGUCUGCAUGCCGCCGGGCGCCAUGCCUGCAGGUCGACUCUAGAAAACAUG”, in the assay with PUM1 PUF domain R1-KVS, the binding signal was 5.01 log2 enrichment (interaction score).
